Laboratory results reported in PubChem BioAssay AID1159580 (chemical genetic matrix, 2015).
Hit rate of the full screen: of about 5,500 compounds, about 2,000 (36%) were called active. Inconclusive results (about 18%) are left out. Rule as the data show it: active = normalized growth mostly below about 0.91 (no sharp cut-off); inconclusive = no clear call, values can overlap the other calls; inactive = mostly above about 0.92. Some of the results follow.

Experiment: chemical genetic growth profiling, strain panel (AID 1159580);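 also: tested at 20 µM; growth read once vehicle control cultures reached saturation at 30 °C; 1 = growth at the plate median or of vehicle wells; lower values mean less growth of the strain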
Details: S. cerevisiae deletion strains, growth OD

Measured: normalized growth

CCN1CCC[C@H]1CNC(=O)c1cc(S(N)(=O)=O)ccc1OC
inactive: locus YAL013W, strain DEP1, hits give low values 1.02 | locus YAL040C, strain CLN3, hits give low values 1.07 | locus YCL061C, strain MRC1 (second series), hits give low values 1.01 | locus YDR150W, strain NUM1, hits give low values 1.01 | locus YDR363W, strain ESC2, hits give low values 1.03 | locus YER002W, strain NOP16, hits give low values 1.02 | locus YGR078C, strain PAC10, hits give low values 1.02 | locus YGR229C, strain SMI1, hits give low values 1.02 | locus YMR307W, strain GAS1, hits give low values 0.997 | locus YNL128W, strain TEP1, hits give low values 0.995 | locus YNL153C, strain GIM3, hits give low values 1.02 | locus YNL175C, strain NOP13, hits give low values 1 | locus YNL197C, strain WHI3, hits give low values 1.01 | locus YNL224C, strain SQS1, hits give low values 1.01 | locus YOR083W, strain WHI5 (second series), hits give low values 1.01 | locus YPL055C, strain LGE1, hits give low values 1.01
